Sampled rows, rich in hits. Any-hit rate of the full collection: about 1.3%.
AmpC no deterg = AmpC beta-lactamase inhibition without detergent; P00811; AmpC nitrocefin hydrolysis, absorbance 480 nm, 0.0001% Triton; Potency, µM (top dose mostly 57.1 µM), without a hit: at the highest dose activity change, negative = inhibition, hits mostly inhibitors; actives 0.52% (n = 330,000); AID 485341;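 also: plate controls were no compound for no effect and no enzyme for full effect; nearly all actives have a fitted effect of over 20% in size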
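AmpC (5.3 nM in the dispensed reagent) in 20 mM phosphate pH 7.0 with 0.01% (detergent screen) or 0.0001% Triton X-100 was preincubated with compounds for 15 min at room temperature. Nitrocefin was then added from an 800 uM solution, and hydrolysis was followed at 480 nm.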
AmpC inh detg = inhibitors of E. coli AmpC beta-lactamase with detergent; P00811; AmpC hydrolysis of nitrocefin, absorbance 480 nm, 0.01% Triton; Potency, µM (series often up to 114 µM), without a hit: at the top dose activity change, negative = inhibition, usual class: inhibitors; actives 0.041% (n = 370,000);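 also: 0% = no-compound wells and -100% = no-enzyme wells; nearly all actives have a fitted effect of over 25% in size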
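AmpC (5.3 nM in the dispensed reagent) in 20 mM phosphate pH 7.0 with 0.01% (detergent screen) or 0.0001% Triton X-100 was preincubated with compounds for 15 min at room temperature. Nitrocefin was then added from an 800 uM solution, and hydrolysis was followed at 480 nm.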
AMA1 RON2 block = inhibitors of Plasmodium falciparum AMA1-RON2 interaction; AlphaScreen AMA1-biotinylated RON2 peptide binding; actives 0.2% (n = 360,000); Potency, µM (series often up to 58.2 µM), for the others: at the highest dose activity change, negative = inhibition, most hits filed as inhibitors;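 also: 0% = vehicle wells and -100% = peptide control; nearly all actives have a fitted effect of over 45% in size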
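AMA1 (3D7) with his tag at 25 nM final met compounds first, then biotinylated RON2 peptide at 25 nM; detection used donor plus acceptor beads, 10 µg/mL apiece, read by AlphaScreen after 30 min at room temperature.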
Giardia FBPA inh = blocks Giardia fructose-bisphosphate aldolase activity; A8B2U2; purified Giardia FBPA; Potency, µM (highest dose often 59.6 µM), without a hit: at the top dose activity, negative = inhibition, usual class: inhibitors; actives 0.71% (n = 290,000); AID 2451; also: nearly all actives have a fitted effect of over 55% in size
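40 nM FBPA preincubated 10 min at RT with compound (up to 57.5 uM final), then substrate plus GAPDH/TPI/NAD/arsenate coupling and diaphorase/resazurin added. Fluorescence read after 20 min at RT, 525/598 nm.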
LmPK inh = inhibitors of Leishmania mexicana pyruvate kinase; actives 0.37% (n = 290,000); AID 1721; Potency, µM (top dose mostly 57.5 µM), for inactives: at the top dose activity change, negative = inhibition, most hits filed as inhibitors; purified LmPK, Kinase-Glo ATP luminescence, 1 h
Target sequence (Q27686 whole entry, looked up): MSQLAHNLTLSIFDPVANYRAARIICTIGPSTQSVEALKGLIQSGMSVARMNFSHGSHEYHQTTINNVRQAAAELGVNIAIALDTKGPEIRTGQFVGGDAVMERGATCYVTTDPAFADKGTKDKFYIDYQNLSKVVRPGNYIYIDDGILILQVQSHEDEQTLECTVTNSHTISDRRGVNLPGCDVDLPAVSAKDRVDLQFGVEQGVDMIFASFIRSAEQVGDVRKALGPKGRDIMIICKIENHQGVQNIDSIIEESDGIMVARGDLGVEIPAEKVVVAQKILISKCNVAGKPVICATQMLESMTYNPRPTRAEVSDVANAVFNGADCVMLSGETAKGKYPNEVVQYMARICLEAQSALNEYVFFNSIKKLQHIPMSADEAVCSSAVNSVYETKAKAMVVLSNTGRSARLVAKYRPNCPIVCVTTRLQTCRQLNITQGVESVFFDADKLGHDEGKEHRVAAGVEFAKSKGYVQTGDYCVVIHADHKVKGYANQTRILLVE
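qHTS format; LmPK 0.1 nM; substrates PEP 0.5 mM and ADP 0.1 mM. One-hour room-temperature incubation, then coupled luciferase luminescence; 0.5 nM enzyme wells mark activation.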
* = called active by the depositor; ? = inconclusive; · = no result given; [ ] = remark or other dose. Calls follow the shape of the dose curve; as a rule, active = well fitted curve in the direction sought with a large enough effect; inconclusive = small, poorly fitted or top-dose-only effect, or another doubt; inactive = no such curve, though single readings can be large; an effect the other way counts as inactive or inconclusive. Unless noted, % is scaled to controls: 0 for no effect and ±100 for the full control effect; potency is read from the fitted curve at half-maximal effect.

SMILES	AmpC no deterg	AmpC inh detg	AMA1 RON2 block	Giardia FBPA inh	LmPK inh
c1ccc(C[C@H]2COc3c4ccccc4nn32)cc1	·	·	-10%	·	·
COc1ccc(OCc2nc3ccccc3[nH]2)cc1	-25%	4%	9%	-2%	18µM*
CCc1nn(CC(=O)N2CCCCC2)c(=O)c2cc3sc(C)cc3n12	·	22%	·	·	·
COc1ccc(CNC2CCCc3ccccc32)cc1OC (configuration not stated)	-27%	-6%	-10%	-24%	-9%
Cc1ccc(CN2CCN(/N=C\C=C\c3ccccc3)CC2)cc1	29%	0%	13µM*	3%	0%
CCc1nc2ccc(C(=O)Nc3cccc(NS(C)(=O)=O)c3)cn2c1N(CC)CCOC	·	·	0%	·	·
CCN1/C(=C/c2ccc3cc(C)cc(C)c3[n+]2CC)Sc2cc(C)ccc21	-2%	3%	?	-1%	-10%
C[C@@H]1CN([C@@H](C)CO)C(=O)CCCn2nncc2CO[C@@H]1CN(C)C(=O)Nc1cccc(Oc2ccccn2)c1	·	·	-3%	·	·
CCn1c(SCC(=O)c2ccccc2)nnc1-c1cnccn1	-11%	-5%	8%	?	-2%
CCN(CC(=O)Nc1ccc(NC(C)=O)cc1)C(=O)/C=C/c1cn(-c2ccccc2)nc1-c1cccs1	25µM*	?	-4%	·	·
CCc1ccc(Nc2nnc(SCC(=O)Nc3sccc3C(N)=O)s2)cc1	16µM*	5%	13%	1%	3%
Cc1cccc(C(=O)Nc2ccc(N3CCC(CCN4CCOCC4)CC3)c(C(=O)O)c2)c1	2%	3%	·	·	·
COc1ccc2c(c1)-c1c(ssc1=S)C(C)(C)N2	-31%	?	30µM*	-10%	0%
Cc1cc(O)c(C(=O)/C=C/c2ccccc2Br)c(=O)o1	13µM*	-15%	55%	3%	-1%
COc1ccc(NC(=O)c2cc([N+](=O)[O-])ccc2O)cc1	-28%	1%	1%	-22%	13µM*
COc1cccc2c1C(=O)C=C(C)C2=O	-6%	-20%	5%	?	-2%
Cc1ccc(C(=O)O/N=C(\N)c2ccccn2)c(Cl)c1	-4%	-12%	48%	9%	?
COc1ccc(C2=C(C)C(=O)N(Cc3ccc(C(=O)NCc4cccc(C)c4)cc3)S2(=O)=O)cc1	·	-4%	·	·	·
CC(=O)N(C1=C(Cl)C(=O)c2ccccc2C1=O)C1CCCCC1	-8%	-5%	-20%	1.6µM*	2.8µM*
CN1CCN(c2nc3c(c(=O)n(C)c(=O)n3C)n2CC(N)=O)CC1	-15%	32µM*	24%	-5%	-8%
Cc1ccc(-c2nc(N)s[n+]2-c2ccccc2)cc1	-18%	?	-7%	?	32µM*
O=C1CN=C(Nc2ccccc2Cl)N1c1ccccc1	8%	-13%	0%	·	-3%
Cc1cccc(N2CCN(C(=O)Cn3sc4nc(C)cc(C)c4c3=O)CC2C)c1 (configuration not stated)	-16%	50µM*	-4%	-19%	-21%
Cc1ccc(-n2c(Cc3ccccc3)n[nH]c2=S)cc1	-26%	4%	45%	6%	7.9µM*
O=[N+]([O-])c1ccc(NN=CC2CCCCCC2)c([N+](=O)[O-])c1	·	·	-21%	·	·
SMILES	AmpC no deterg	AmpC inh detg	AMA1 RON2 block	Giardia FBPA inh	LmPK inh
CC(C)(C)c1cc(CCC(=O)NNC(=S)NC(=O)c2ccccc2)cc(C(C)(C)C)c1O	1.6µM*	-11%	88%	-28%	-2%
CCOc1ccccc1C1C(C(=O)Nc2ccccc2)=C(C)Nc2nc(SCC(=O)c3ccc(C)cc3)nn21 (configuration not stated)	·	3%	·	·	·
C/C(Cn1nnc([N+](=O)[O-])n1)=N\NC(=O)c1ccccc1O	-30%	4%	71%	18µM*	4%
CCC(=O)Nc1nc(-c2ccc3c(c2)OCCO3)cs1	40µM*	?	0%	-3%	-1%
Cc1csc(NC(=O)CCC(=O)N(CC(=O)NC2CCCCC2)c2ccccc2)n1	172%	8%	-6%	10%	-6%
CCc1ccc(N2CSC3=C(C#N)C(c4cccs4)CC(=O)N3C2)cc1 (configuration not stated)	-50%	?	54%	?	-11%
O=C(Nc1ccccc1C(=O)N/N=C/c1ccco1)c1ccc(F)cc1	-33%	5%	1%	-16%	16µM*
O=C1C=C(c2ccc(C(=O)O)cc2)C[C@@H](c2ccc3c(c2)OCO3)C1	-21%	-8%	12%	·	·
O=C(N/N=C/c1ccco1)c1cc(C2CC2)nc2ccccc12	28µM*	1%	·	0%	1%
Oc1cc2c(cc1CN1CCN(c3ccc(F)cc3)CC1)OCO2	-18%	?	32µM*	-6%	11%
O=C(Cc1ccccc1)N(Cc1cccnc1)c1nc2c(F)cc(F)cc2s1	·	-8%	·	·	·
S=c1[nH]nc(CCc2ccccc2)n1-c1ccc(Cl)cc1	-28%	?	30%	7%	?
CN(C)C(=O)Oc1ccc(OCc2nc3ccccc3[nH]2)cc1	-27%	-13%	5%	3%	7.1µM*
CN(/N=C/c1ccc([N+](=O)[O-])o1)c1ccccc1	-23%	4%	13µM*	-1%	-11%
COc1ccccc1OCC#CCN1CCCCCC1	1%[2.29 µM]	-4%	?	?	9%
N#Cc1c(NC(=O)CSc2ncnc3sccc23)oc(-c2ccco2)c1-c1ccco1	1.8µM*	-8%	5%	?	27%
CN(C)c1ccc(C=C2C=CC=C2)cc1	·	·	22µM*	·	·
Cc1nnc(SCC(=O)N2CCN(S(=O)(=O)c3ccccc3)CC2)[nH]c1=O	-9%	1%	5%	-14%	7%
CN1CCc2cccc3c2[C@@H]1Cc1ccc(O)c(O)c1-3	37%	-5%	?	?	?
COc1ccccc1-c1cc2nc(-c3ccccc3)cc(N3CCN(C(=O)c4ccoc4)CC3)n2n1	·	·	19%	·	·
Oc1cccc2c(NC(=S)Nc3ccc(SC(F)F)cc3)cccc12	-49%	-4%	29%	1.8µM*	3%
COc1cccc(Nc2nnc(SCC(=O)Nc3sccc3C(N)=O)s2)c1	-44%	3%	35%	-12%	-1%
O=C(N/N=C/c1ccco1)c1cc(-c2ccccc2)nc2ccccc12	?	-6%	25%	·	14%
OC(c1ccc(Cl)c(Cl)c1)c1ncc(-c2ccccc2C(F)(F)F)[nH]1 (configuration not stated)	·	·	7%	·	·
Cc1ccc(N=C2C(=O)Nc3ccccc32)cc1	-17%	-5%	-11%	-12%	-5%
Nc1ccc(N2CCN(c3ncc(C(F)(F)F)cc3Cl)CC2)c(C(F)(F)F)c1	·	8%	·	·	·

Screening data deposited in PubChem by National Center for Advancing Translational Sciences (NCATS).
